# In the supplement of paper PMC3334620:
# In all, about 33,000 sequences were measured (“E-score (-0.5 to 0.5)”: median about -0.011, highest 2% from about 0.28 on). The sample holds the highest values, similar sequences and a random draw of the others, so the mix is not that of the screen.
# Target: T1, Gcr1 (UniProt P07261)
# T1 sequence: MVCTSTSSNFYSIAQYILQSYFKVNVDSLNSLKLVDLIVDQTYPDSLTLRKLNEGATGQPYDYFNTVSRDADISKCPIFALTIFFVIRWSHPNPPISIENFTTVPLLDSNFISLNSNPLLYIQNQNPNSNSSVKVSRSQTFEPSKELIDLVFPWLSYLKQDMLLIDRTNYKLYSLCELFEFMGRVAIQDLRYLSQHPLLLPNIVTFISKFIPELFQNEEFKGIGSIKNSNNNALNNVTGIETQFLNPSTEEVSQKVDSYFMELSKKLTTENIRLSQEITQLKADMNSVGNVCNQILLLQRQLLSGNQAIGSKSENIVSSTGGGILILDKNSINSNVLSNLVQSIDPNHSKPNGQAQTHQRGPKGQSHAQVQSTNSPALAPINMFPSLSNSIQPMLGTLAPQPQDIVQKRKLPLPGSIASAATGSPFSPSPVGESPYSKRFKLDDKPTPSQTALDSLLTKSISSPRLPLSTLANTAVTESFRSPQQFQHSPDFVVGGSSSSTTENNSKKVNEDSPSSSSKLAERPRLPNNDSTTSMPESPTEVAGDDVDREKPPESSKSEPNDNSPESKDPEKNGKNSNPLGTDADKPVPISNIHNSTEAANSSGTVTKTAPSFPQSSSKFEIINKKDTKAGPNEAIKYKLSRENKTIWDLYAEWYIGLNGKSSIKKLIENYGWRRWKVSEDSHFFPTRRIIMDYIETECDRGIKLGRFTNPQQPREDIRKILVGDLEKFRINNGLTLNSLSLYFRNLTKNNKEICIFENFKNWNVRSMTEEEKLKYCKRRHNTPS
# Test: PBM E-score (8-mer binding enrichment) (E-score (-0.5 to 0.5)); higher = stronger / more preferred TF binding
# Conditions: protein concentration: 100 nM; construct: GST-full length
# Outline: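 E-scores (a modified Wilcoxon-Mann-Whitney statistic) were assigned by the Universal PBM Analysis Suite to every ungapped eight-base word pooled with its reverse complement. The input came from universal all-10-mer Agilent arrays made double-stranded by primer extension and probed with GST-tagged yeast transcription factors at about 100-200 nM. Fluorescent anti-GST detected bound protein, and masliner normalised the scans.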
row,Sequence,PBM E-score
1,ACTACCCA,-0.135
2,AACCTGTA,0.211
3,GTAGGCCA,-0.106
4,CTATCGAC,-0.0454
5,CCAGATAA,0.0427
6,ATTAGCTG,0.107
7,CCCCGTCG,0.00224
8,AAGTGGTA,0.176
9,AGTTTCAT,0.116
10,CAGGACGA,-0.145
11,GAGGGCGC,0.114
12,GCATCTCA,0.139
13,AAAGCCGC,0.0398
14,AACACCGT,-0.132
15,GAATGCTA,-0.121
16,ACATATCA,0.129
17,GGGCGCCA,0.403
18,ATTACAGC,-0.134
19,CCCTTCCG,-0.286
20,CCGCTCAG,0.0454
21,CCGGCAAG,-0.101
22,AGCAGCCT,0.369
23,AGCATCTG,0.115
24,CGCGGCTC,0.117
25,AGTAACCG,0.184

row,Sequence,PBM E-score
1,CTTCCGGA,0.347
2,CCCTGTAA,0.308
3,TCTGCAGA,-0.194
4,GCGATCAC,-0.0279
5,AAGCGTCC,0.323
6,ATACTGGA,0.373
7,CGGTCTAG,-0.167
8,CCAGCTGG,0.157
9,TAGTGGCA,0.289
10,AGCAACCA,0.349
11,CATTTACG,0.0351
12,AAAATGGG,0.29
13,AAAGCCCC,-0.121
14,ACCGGAAC,0.203
15,CCCAATAA,0.0668
16,TAGCCTCA,-0.053
17,CAGGAATA,0.134
18,AGCAGCTG,0.311
19,TAAGCCAA,0.0672
20,ATAGTGGC,0.32
21,CGGGTTCC,0.411
22,CGGGATCC,0.371
23,TAAATACA,0.161
24,TTCCAGAA,0.287
25,ACGCCTCA,-0.137

row,Sequence,PBM E-score
1,GGACGTCC,0.291
2,CTTTACTC,-0.104
3,ACAAGATG,0.294
4,GAGGCTGC,0.253
5,ATTATGGA,0.161
6,CCGGTTGC,0.317
7,ACTTCTAA,0.0859
8,CACAGCCC,-0.232
9,CTTAGATA,0.0548
10,GGTGGGGA,0.345
11,GATGCCAA,0.351
12,ATTCTCGG,0.123
13,CTAATTTA,0.291
14,GCGGAAAC,-0.0701
15,ATTGGGTG,0.085
16,AAGAAGCG,0.0955
17,ACGCAGCC,0.304
18,GAGCGTCC,0.384
19,ACGTTCTC,-0.172
20,CAGCATCG,0.0157
21,GTCAAGGA,0.0238
22,CAGTCTAC,-0.0756
23,ACATACTG,0.0904
24,AAAGAAGC,0.262
25,AATAGACG,0.286

row,Sequence,PBM E-score
1,AGTGGATA,0.0533
2,ATGATTCA,-0.105
3,GGGTGCCA,0.414
4,GGCTATGA,-0.188
5,GCGGTTCA,-0.231
6,CTACTATC,0.146
7,CTCGGGCC,-0.107
8,CTCCTGAA,0.085
9,ACGGCGCC,0.312
10,TAAAGGTA,-0.0155
11,TATAAGGA,0.124
12,CGCAGCGA,0.22
13,CGGGTTAC,-0.0158
14,ACGTCCCC,-0.0668
15,ACTTCTTA,0.104
16,CATGGTGC,0.0809
17,GTGATCCA,-0.0936
18,ATTCCTGG,0.165
19,GGGCTACC,0.302
20,AAATTGGT,0.226
21,CTCCAGAA,0.0346
22,CACGGAGC,0.101
23,AGAACCCA,0.234
24,GCTGGTCA,-0.151
25,CTTTTTGA,0.115

row,Sequence,PBM E-score
1,ACTCTAAC,0.00366
2,ATAGCTGC,0.285
3,AAAACGCT,-0.0686
4,CGTGGAGC,-0.0506
5,CTCCGCGA,0.0908
6,ACTCGCCG,-0.00848
7,AGCAGCCG,0.285
8,AAAAGGAC,0.0425
9,AGGAATAC,0.0815
10,ATTAGGAG,0.26
11,CTGATCTC,-0.125
12,CAGTGCCA,-0.0969
13,ACCTTCCC,-0.00014
14,ATCGAGCG,-0.167
15,GCACCACC,-0.0802
16,ATTTTACC,0.0326
17,GCTTTCTA,-0.196
18,ACTGGTCC,-0.314
19,CGCAGGCG,0.00025
20,ACACACTC,0.0505
21,CGGCGCCC,0.359
22,GTGAGAAC,-0.0123
23,TGGCTGAA,0.0392
24,ACAGCAGC,0.288
25,CATAGACG,0.0886

row,Sequence,PBM E-score
1,ACGTGTTA,-0.0746
2,CACCAAAG,0.047
3,ACGCTTCA,-0.0408
4,CGCGCATC,0.252
5,CATGCGTC,-0.0513
6,GCGCATCC,0.331
7,AGACGCGC,0.289
8,ACACTGGA,0.264
9,AATAGTGC,-0.175
10,TAGTGGAA,0.42
11,ATCGGGAC,0.0526
12,ACGAATCT,0.122
13,AGACGCCA,0.283
14,ACAGATTC,0.176
15,ATCCGACA,-0.019
16,AAGGTGCA,-0.0118
17,CTTCCAGC,0.123
18,AATGGATG,0.134
19,CATTGTTC,-0.0803
20,ACTTCATG,0.0318
21,GTCCTAAA,0.21
22,GGTCGGAC,-0.206
23,GCACCCCA,0.241
24,TCTCAAAA,0.137
25,AGGCATCG,0.0175

row,Sequence,PBM E-score
1,CAAGTGGC,0.146
2,AAATGGCT,0.0656
3,GCAGCAGA,-0.135
4,CTCAATCA,0.119
5,GGGAGCCC,0.226
6,AGAGCCAA,-0.13
7,AGACGGAA,-0.0525
8,AACTAGTT,0.0246
9,GAATGGAA,0.225
10,AAGAAAGG,-0.125
11,GCTACCAA,0.179
12,GGGACCCA,0.303
13,CAGGCAGA,-0.0141
14,TGGAACAA,-0.0703
15,GAGCACCC,0.329
16,CAGCTGCG,0.061
17,GACGGACA,-0.264
18,ATACGTAT,0.284
19,CCAACCAA,0.0612
20,CAGGAAGA,0.0842
21,GCGTATAA,0.353
22,ATAGGATC,0.158
23,AAGACTCC,0.0934
24,AAAGTTAA,0.0767
25,CCAGATAC,0.294

row,Sequence,PBM E-score
1,CAATTCCA,0.0815
2,AGAGGAAA,-0.0469
3,CCTTTTCA,-0.164
4,CTATATTA,0.307
5,GAGGAAGC,0.391
6,ATCCAAAC,-0.03
7,GGCACCCC,0.322
8,CACAAGGC,-0.161
9,GCAAACTA,0.0887
10,CTTTCTAC,0.0892
11,CAGGGAGG,-0.257
12,GATCCCCC,0.176
13,CGTCCAAA,0.33
14,AAGTGGAG,0.141
15,ACTTTAAA,0.0642
16,CACCACTC,0.134
17,CAGGATGA,0.0175
18,ATTCCGGA,0.197
19,ACACGAAG,0.238
20,AATGCCGA,-0.178
21,GGATGCCC,0.464
22,CCGGCATA,0.0787
23,ACCAGGAA,0.0492
24,CCCACTCC,0.0066
25,CTTCCAGA,0.341

row,Sequence,PBM E-score
1,CTGGCATA,0.0454
2,AGGTTGCG,0.136
3,GGCAGCCC,0.324
4,GCCAGCGA,-0.0966
5,AAGATGCA,0.0396
6,AGTCAGCG,0.0668
7,ACCAACCT,-0.0617
8,GGAATTCC,0.426
9,TGCTGGAA,0.136
10,GCTCGAGA,-0.166
11,CAAGCTTC,0.232
12,AAAGCGCG,-0.0766
13,TCCGACAA,-0.0648
14,CTGGATTA,0.246
15,CTGATGCC,-0.0173
16,GAGCACAC,-0.271
17,CTAGACGC,0.0428
18,AATAGTGG,0.425
19,GCAGCTAC,0.267
20,AAGCATCC,0.404
